Screens deposited in PubChem BioAssay by National Center for Advancing Translational Sciences (NCATS).
Rows were chosen to be rich in hits. Some 6.5% of all compounds tested hit in one or more screens of this group.
Vaccinia Venus: qHTS for Stage-Specific Inhibitors of Vaccinia Orthopoxvirus: Venus Reporter Primary qHTS; Vaccinia virus Venus reporter expression, fluorescence; Potency, µM (titrated, usually from 36.5 µM), usual class: inhibitors; 0.46% of 330,000 active; calls by dose curve; tested in A549 cells; also: nearly all actives have a fitted effect of over 30% in size
FMDV inh: High Throughput Screening for Foot and Mouth Disease Virus Antivirals | 1.2% of 410,000 active | Potency, µM (highest dose often 57.9 µM), usual class: inhibitors | FMDV antiviral cell-based qHTS | AID 1159524, 2015; calls by dose curve; tested in HEK293T cells; also: read-out not given here; nearly all actives have a fitted effect of over 45% in size
HCMV inh: qHTS Assay for inhibitors of the human cytomegalovirus (HCMV); activity change, negative = inhibition, % at 57.5 µM; HFF cells, HCMV-luciferase reporter, 72 h; active compounds read low; 4.5% of 410,000 active; in the data active = activity change below about -60%; inconclusive = no clear call, values can overlap the other calls; inactive = above about -39%
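Luciferase read-out from HCMV-luciferase-infected HFFs (MOI 1 PFU/cell) 72 h post infection at 37C; compounds added after 16 h cell attachment; activity normalized between buffer-only basal and Salinomycin (10uM) inhibitor controls.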
Lassa entry inh: qHTS for Inhibitors of binding or entry into cells for Lassa Virus | Lassa virus pseudotype entry inhibition, cell reporter | Potency, µM (top dose mostly 37.9 µM), actives largely listed as inhibitors | 1.2% of 300,000 active | AID 540256, 2011; calls by dose curve; tested in HEK293 cells; also: nearly all actives have a fitted effect of over 50% in size
Vaccinia mCherry: qHTS for Stage-Specific Inhibitors of Vaccinia Orthopoxvirus: mCherry Reporter Primary qHTS | Vaccinia virus mCherry reporter infection, fluorescence | Potency, µM (highest dose often 36.5 µM), most hits filed as inhibitors | 0.63% of 310,000 active | AID 720579, 2013; calls by dose curve; tested in A549 cells; also: nearly all actives have a fitted effect of over 35% in size
Marburg entry inh: qHTS for inhibitors of binding or entry into cells for Marburg Virus; AID 540276, 2011; 1.8% of 300,000 active; Marburg virus pseudotyped entry inhibition, cell reporter; Potency, µM (doses to about 37.8 µM), actives largely listed as inhibitors; calls by dose curve; tested in HEK293 cells
Hits are given with their value; i = inactive; ? = inconclusive; nt = no result shown; [ ] = remark or other dose.

SMILES	Vaccinia Venus	FMDV inh	HCMV inh	Lassa entry inh	Vaccinia mCherry	Marburg entry inh
CCOc1cc(Br)c(C(=O)O)cc1OCC	nt	i	i	i	nt	i
COc1ccc(NC(=O)Cc2ccc(Cl)cc2)cc1NC(=O)c1ccco1	nt	i	-85.9	i	nt	i
Cc1noc(C)c1S(=O)(=O)N(CC(=O)NCc1ccccc1Cl)c1ccc(C(C)C)cc1	?	i	-62.0	i	i	i
COc1cccc([C@@H]2Oc3ccc(Br)cc3C(=O)[C@H]2OC(=O)N[C@H]2CCCc3ccccc32)c1	nt	nt	nt	nt	nt	i
CCOc1ccc(NC(=O)c2oc3ccccc3c2NC(=O)Cc2cccs2)cc1	i	i	i	i	i	i
COc1cccc(C(=O)Nc2cccc(-c3nnc(-c4ccco4)o3)c2)c1	?	14µM	?	?	?	?
COc1ccccc1OCC(=O)NNC(=O)Nc1ccc(Cl)cc1	i	i	-64	?	i	?
COc1oc(=O)c2cc(N)ccc2c1Cl	nt	i	nt	nt	nt	nt
COc1ccc(OC)c(NC(=O)c2csnn2)c1	i	i	i	i	i	i
Cc1nc(N/N=C/c2cccc(F)c2)cc(N2CCOCC2)n1	i	?	i	i	?	7.94µM
COc1ccc(-c2nn(-c3ccccc3)cc2CNCCN2CCOC2=O)c(F)c1	i	i	i	i	i	?
N#Cc1cccc(NC(=O)COC(=O)Cn2nc(-c3ccccc3)oc2=O)c1	nt	i	-65	nt	nt	nt
COc1ccc(-c2nc(-c3cccs3)no2)cc1	i	7.1µM	i	1.8µM	i	?
C=C1C(=O)C23CCC4C(C)(C(=O)OC)CCCC4(C)C2CCC1(O)C3 (centres undefined)	11.2µM	3.55µM	-98.6	?	7.94µM	?
CCOCCc1nn2c(=O)cc(CSCC(=O)Nc3cc(C)cc(C)c3)nc2s1	i	i	-62	?	i	i
COc1ccc(-c2nnc(SCC(=O)c3ccc([N+](=O)[O-])cc3)o2)cc1OC	i	i	i	i	i	i
O=C1CC(c2nc3ccccc3[nH]2)CN1c1ccccc1F (centres undefined)	i	i	i	nt	i	nt
O=C(Nc1ccc(N2CCOCC2)cc1)c1cnsn1	i	28µM	-73	nt	i	i
C(=C\c1c[nH]c2ccccc12)/c1ccc2ccccc2n1	i	nt	nt	nt	?	nt
CCCN(Cc1cccs1)C(=O)Nc1cc(Cl)ccc1C	i	i	i	i	i	i
Cc1ccc2cc(CN(CCN(C)C)C(=O)Nc3ccc(Cl)cc3)c(=O)[nH]c2c1	i	i	i	?	i	?
CC[C@@H](C(=O)[C@@H](C)[C@@H](O)[C@H](C)CCc1ccc(C)c(O)c1C(=O)O)[C@H]1O[C@](CC)([C@H]2CC[C@](O)(CC)[C@H](C)O2)C[C@@H]1C	10µM	28µM	-99	nt	?	nt
CCOC(=O)c1c(C)[nH]c(CCC(=O)NCCCN2CCN(c3cc(Cl)ccc3C)CC2)c1C	?	?	-97	?	?	nt
CCC(C)NC(=O)c1ccc(NC(=O)C2=C(C)OCCS2)cc1 (centres undefined)	i	i	-61.5	?	i	i
CSc1ccc(/C=N/NC(=O)c2sccc2C)cc1	i	i	i	?	i	10µM
SMILES	Vaccinia Venus	FMDV inh	HCMV inh	Lassa entry inh	Vaccinia mCherry	Marburg entry inh
COC(=O)c1ccc(NC(=O)c2nc(SCc3ccccc3F)ncc2Cl)cc1	i	nt	nt	nt	i	nt
Cc1ccc(-c2nn(-c3ccccc3)cc2/C=N/NC(=O)c2ccc(Br)o2)cc1	i	28.2µM	i	i	nt	?
NC(=S)NNc1ccnc2cc(Cl)ccc12	i	i	i	i	?	?
Cc1cccc(N2CCN(C(=O)C3CCN(S(=O)(=O)c4cccs4)CC3)CC2)c1C	i	i	i	?	?	i
COc1ccccc1C(=O)Nc1c(C(=O)NC(C)(C)C)oc2ccccc12	i	i	-71	i	i	nt
CCC(=O)N1CCN(c2ccccc2NC(=O)c2ccc([N+](=O)[O-])o2)CC1	i	i	-64.7	i	?	?
Cc1ccc(CN2CCCN(Cc3ccc(Cl)cc3)S2(=O)=O)cc1	i	i	i	i	i	i
Cc1cc(=O)n(Cc2cccc(Cl)c2)c2c1c(C)nn2C	i	i	i	i	i	nt
COc1ccccc1-c1ccnc(-n2ncc(C(=O)N(C)C(C)c3ccon3)c2C2CC2)n1 (centres undefined)	i	i	nt	nt	i	nt
CN(c1ccccc1)S(=O)(=O)c1ccc(C(=O)NCC(c2ccco2)N2CCCCC2)cc1 (centres undefined)	nt	?	-63	nt	nt	nt
COCCN(C(=O)c1cc(-c2ccco2)nc2ccccc12)c1c(N)n(Cc2ccccc2)c(=O)[nH]c1=O	nt	i	-69	nt	nt	nt
c1ccc(COc2ccc(-c3cc4nc(NCCN5CCOCC5)ccn4n3)cc2)cc1	i	i	-62.5	nt	i	nt
CCc1cccc2sc(N3CCN(C(=O)c4ccc([N+](=O)[O-])o4)CC3)nc12	?	?	nt	?	?	5µM
COc1cc(OC)c(/C=C/c2ccc3ccccc3[n+]2C)c(OC)c1	i	nt	nt	nt	?	nt
Cc1cnc(C)c(-c2ccc(F)c3c2OC(CNC(=O)Cc2c(F)cccc2F)C3)n1 (centres undefined)	i	i	nt	nt	i	nt
COc1cc(/C=C/C=C2/CC/C(=C/C=C/c3ccc(O)c(OC)c3)C2=O)ccc1O	i	?	-99	?	i	?
O=C(C1CCCN1S(=O)(=O)c1cccc2nsnc12)N1CCN(c2ccc(F)cc2)CC1 (centres undefined)	nt	i	-66	nt	nt	nt
CC(C)(C)OC(=O)NCCCCCc1nnc(SCc2ccc(F)cc2)o1	i[7.34 µM]	?	-66.8	i	i[7.34 µM]	?
CCc1ccc2c(CN3CCN(S(=O)(=O)c4cccs4)CC3)cc(=O)oc2c1	?	?	i	2.5µM	i	?
C[C@@H](NC(=O)/C(C#N)=C/c1ccc(O)c(O)c1)c1ccccc1	i	i	-98	i	?	?
CCOC(=O)N/N=C1\C[C@@H](O)[C@@H](O)[C@@H]2[C@@H]3C(=O)N(C4CCCCC4)C(=O)[C@@H]3CC[C@H]12	nt	nt	nt	nt	nt	i
O=C(Nc1cccc2ccccc12)c1cnsn1	nt	i	-64	nt	nt	nt
Cn1c(SCC(=O)N2CCN(c3cccc(Cl)c3)CC2)nnc1-c1ccncc1	nt	?	-66.8	i	nt	i
CCc1c(C)nc2ncnn2c1N1CCCC(C(=O)NCCc2ccc(OC)cc2)C1 (centres undefined)	nt	?	-68	i	nt	i
Cc1nc(CC(=O)Nc2ccc(C(N)=O)cc2)cs1	i	i	i	i	i	?
C=CC[C@@H](CC(=O)N[C@H](CO)Cc1ccccc1)C(=O)N[C@@H](C)COC(=O)[C@@H](CC=C)CC(=O)OC(C)(C)C	i	i	-60	nt	i	nt
